{"source": "the supplement of paper PMC9948646", "note": "Values without a mark were called inactive.", "data": [{"system": "gramicidin D channels in DC22:1PC lipid vesicles (bilayer-modifying potency)", "experiment": "initial Tl+ fluorescence quench rate relative to no-drug control (NormRate, gramicidin monomer-dimer shift) (ratio (fold of control)); higher = stronger bilayer-modifying effect (equilibrium shifted toward conducting dimers), active = 1.5 or more", "conditions": "10 µM; lipid concentration 50 µM; temperature: 25 °C", "experimental": "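Stopped-flow fluorescence quench assay: ANTS-loaded DC22:1PC large unilamellar vesicles doped with gramicidin D (1:2000), 50 µM lipid, equilibrated 10 min with 10 µM drug (0.1% DMSO), mixed with Tl+ quench buffer at 25°C. Initial quench rate (Tl+ influx) was fitted with a modified stretched exponential and normalised to the no-drug control rate (NormRate); duplicates from two independent LUV preparations (triplicates for 7 drugs).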", "values": [{"smiles": "CO/C=C(/C(=O)OC)c1ccccc1Oc1cc(Oc2ccccc2C#N)ncn1", "initial Tl+ fluorescence quench rate": 1.05}, {"smiles": "CO/N=C(\\C(=O)OC)c1ccccc1CO/N=C(\\C)c1cccc(C(F)(F)F)c1", "initial Tl+ fluorescence quench rate": 1.36}, {"smiles": "O=C1O[C@@H](CO)CN1c1cc(F)c(C2=CCN(Cc3ccccc3)CC2)c(F)c1", "initial Tl+ fluorescence quench rate": 1.13}, {"smiles": "Cc1cccc(C(=O)Nc2ccnc(N(C)C3CCN(CC(C)C)CC3)c2)c1", "initial Tl+ fluorescence quench rate": 1.12}, {"smiles": "Cc1nn(C)c(C)c1NS(=O)(=O)c1c(Cl)cc(-c2ccnc(N3CCNCC3)c2)cc1Cl", "initial Tl+ fluorescence quench rate": 1.38}, {"smiles": "CC1(C)OB(O)c2ccc(C3=NO[C@@](c4cc(Cl)c(F)c(Cl)c4)(C(F)(F)F)C3)cc21", "initial Tl+ fluorescence quench rate": "4.11 (active)"}, {"smiles": "Cc1cc(C2=NO[C@@](c3cc(Cl)c(F)c(Cl)c3)(C(F)(F)F)C2)ccc1C(=O)NCc1ccc2c(c1)C(C)(C)OB2O", "initial Tl+ fluorescence quench rate": "4.21 (active)"}, {"smiles": "Nc1c2c(nc3sc4c(c13)CCCC4)CCCC2", "initial Tl+ fluorescence quench rate": 1.07}, {"smiles": "Cc1nn(Cc2ccccc2)c(Cl)c1C(=O)NC1CCCCCC1", "initial Tl+ fluorescence quench rate": 1.1}, {"smiles": "O=C1O[C@@H](COc2ccon2)CN1c1cc(F)c(C2=CCN(Cc3ccccc3)CC2)c(F)c1", "initial Tl+ fluorescence quench rate": 1.31}, {"smiles": "CCc1nn(C)c(C(=O)NCc2ccc(Oc3ccc(C)cc3)cc2)c1Cl", "initial Tl+ fluorescence quench rate": "2.89 (active)"}, {"smiles": "CC(C)(C)[C@@H](O)[C@H](Oc1ccc(-c2ccccc2)cc1)n1cncn1", "initial Tl+ fluorescence quench rate": "2.39 (active)"}, {"smiles": "C[C@@H]1CO[C@](Cn2cncn2)(c2ccc(Oc3ccc(Cl)cc3)cc2Cl)O1", "initial Tl+ fluorescence quench rate": "2.49 (active)"}, {"smiles": "CO[C@@H]1CN(c2ccc(C#C[C@@]3(O)CN4CCC3CC4)c(Cc3ccccc3)n2)C[C@H]1O", "initial Tl+ fluorescence quench rate": 1.06}]}]}
